According to PubChem BioAssay (Tox21):
Results filed as inconclusive are left out. Where a call stands in place of a potency, no number is given. The source made the active and inactive calls. The call rests on the fitted dose curve; in most records, active means well fitted cell-killing curve with a large enough effect in the repeat runs; inconclusive means weak or mixed curves, or effect the other way; inactive means flat fitted curve, though single readings scatter.

Legend:
[1] = cAMP Responsive Elements (CRE) small molecule antagonists, cell-based qHTS assay: qHTS cell viability counter screen (AID 2060913); details: CRE-bla HEK293T viability, CellTiter-Glo luminescence, 5 h; series mostly up to 92.4 µM; further: nearly all actives have a fitted effect of over 40% in size
Outline: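 CRE-bla HEK293T cells were seeded in assay medium with 10% dialyzed FBS, incubated 18 hrs at 37 C, then exposed to compounds plus 0.25 uM final NKH477 for 3 hrs. Viability was read by CellTiter-Glo luminescence after 30 min, in the same wells.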

[2] = cAMP Responsive Elements (CRE) small molecule agonists, cell-based qHTS assay: qHTS cell viability counter screen (AID 2060914); details: CRE-bla HEK293T viability, CellTiter-Glo luminescence, 5 h; series mostly up to 92.4 µM;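 further: viability read after 3 h of compound exposure; nearly all actives have a fitted effect of over 50% in size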
Outline: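 CRE-bla HEK 293T cells, plated 18 h at 37 °C, were exposed to compounds for 3 h at 37 °C/5% CO2. Viability was then measured in the same wells by CellTiter-Glo luminescence after 30 min at room temperature.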

| Structure (SMILES) | Potency [1] | Potency [2] |
| --- | --- | --- |
| CN(C)CCOCCN(C)CCO | inactive | inactive |
| COc1ccc(N=[N+]([O-])c2ccc(OC)cc2)cc1 | inactive | inactive |
| NS(=O)(=O)c1ccc(N2CCCCS2(=O)=O)cc1 | inactive | inactive |
| OC(CCN1CCCC1)(c1ccccc1)C1CCCCC1 (configuration not stated) | inactive | inactive |
| NC1CCCCC1 | inactive | inactive |
| CCOC(=O)/C=C/C(=O)O | inactive | inactive |
| O=C(O)c1cc(=O)c2ccccc2o1 | inactive | inactive |
| COCCOC(=O)c1ccccc1C(=O)OCCOC | inactive | inactive |
| CCCCOCCOC(=O)CCCCCCCCC(=O)OCCOCCCC | inactive | inactive |
| CC(=O)OCC(=O)NCCCOc1cccc(CN2CCCCC2)c1 | inactive | inactive |
| C[C@@H](CN1CC(=O)NC(=O)C1)N1CC(=O)NC(=O)C1 | inactive | inactive |
| Cc1ccc(C(C)C)cc1O | inactive | inactive |
| C=CC(=O)OCCOC(=O)C=C | inactive | inactive |
| O=[N+]([O-])c1cc(Cl)c(Cl)c(Cl)c1Cl | inactive | inactive |
| COc1cc(NC(=O)CC(C)=O)c(OC)cc1Cl | inactive | inactive |
| CCCCCCC/C=C/C=O | inactive | inactive |
| CCC(=O)Oc1ccc(/C(CC)=C(\CC)c2ccc(OC(=O)CC)cc2)cc1 | inactive | inactive |
| CN1CCN(C)CC1 | inactive | inactive |
| CCCCCCC[N+](CC)(CC)CCCCc1ccc(Cl)cc1 | inactive | inactive |
| CCCCOc1cc(C(=O)OCCN(CC)CC)ccc1N | inactive | inactive |
| O=C(NCc1ncc(C(F)(F)F)cc1Cl)c1c(Cl)cccc1Cl | inactive | inactive |
